SRC3 inh: inhibits human SRC3 coactivator; 360,000 tested, 0.17% active; inhibition, % at 3.6 µM; Q9Y6Q9; AID 588352; HEK293 GAL4-SRC3 luciferase reporter, luminescence;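 active = inhibition above a per-campaign cutoff, the mean of all compounds plus 3 SD, cut at about 60% in these data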;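 also: higher means less SRC3-driven luciferase light from the GAL4 reporter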
Target sequence (Q9Y6Q9 whole entry, looked up, the tested form may be a part): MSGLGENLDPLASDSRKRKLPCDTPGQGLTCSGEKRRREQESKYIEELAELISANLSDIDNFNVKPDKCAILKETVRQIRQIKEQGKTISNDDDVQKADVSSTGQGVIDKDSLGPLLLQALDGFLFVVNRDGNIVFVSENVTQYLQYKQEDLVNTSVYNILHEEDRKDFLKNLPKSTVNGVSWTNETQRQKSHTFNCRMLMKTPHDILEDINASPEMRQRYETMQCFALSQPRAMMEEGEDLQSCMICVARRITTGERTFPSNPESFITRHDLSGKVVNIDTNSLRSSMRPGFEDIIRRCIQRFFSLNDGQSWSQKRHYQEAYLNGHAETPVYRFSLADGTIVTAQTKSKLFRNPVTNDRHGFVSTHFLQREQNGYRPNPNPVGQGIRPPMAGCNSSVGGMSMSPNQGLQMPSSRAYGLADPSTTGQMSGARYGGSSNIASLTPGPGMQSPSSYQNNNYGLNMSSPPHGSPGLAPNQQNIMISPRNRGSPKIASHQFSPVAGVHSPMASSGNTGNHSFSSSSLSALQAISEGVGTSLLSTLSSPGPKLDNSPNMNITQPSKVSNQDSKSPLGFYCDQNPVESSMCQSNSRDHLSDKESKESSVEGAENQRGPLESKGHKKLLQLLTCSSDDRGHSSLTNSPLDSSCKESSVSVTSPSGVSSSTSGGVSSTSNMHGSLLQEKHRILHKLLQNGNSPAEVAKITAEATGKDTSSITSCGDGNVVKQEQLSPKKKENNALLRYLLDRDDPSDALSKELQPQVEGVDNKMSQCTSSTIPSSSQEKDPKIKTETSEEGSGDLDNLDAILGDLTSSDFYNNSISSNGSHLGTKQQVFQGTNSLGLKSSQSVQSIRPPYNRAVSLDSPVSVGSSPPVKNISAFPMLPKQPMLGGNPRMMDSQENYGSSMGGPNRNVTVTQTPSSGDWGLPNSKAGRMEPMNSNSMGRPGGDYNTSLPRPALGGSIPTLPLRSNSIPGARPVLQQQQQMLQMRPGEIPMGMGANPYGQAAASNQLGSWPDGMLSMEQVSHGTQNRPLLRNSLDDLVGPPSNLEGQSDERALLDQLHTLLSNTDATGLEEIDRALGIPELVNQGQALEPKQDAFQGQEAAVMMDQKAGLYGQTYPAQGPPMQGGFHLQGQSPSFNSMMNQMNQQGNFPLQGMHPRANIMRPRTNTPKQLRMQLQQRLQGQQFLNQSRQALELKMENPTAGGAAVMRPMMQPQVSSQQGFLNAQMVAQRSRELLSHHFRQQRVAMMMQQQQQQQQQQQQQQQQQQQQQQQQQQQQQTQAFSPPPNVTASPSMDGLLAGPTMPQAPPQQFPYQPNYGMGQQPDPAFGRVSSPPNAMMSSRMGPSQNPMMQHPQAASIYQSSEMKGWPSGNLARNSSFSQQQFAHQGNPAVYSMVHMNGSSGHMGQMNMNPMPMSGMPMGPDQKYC
Gli-Sufu block: antagonists of Gli-Sufu signaling; Sufu-KO-LIGHT fibroblasts, Gli luciferase reporter luminescence; inhibition, % at 5 µM; 340,000 tested, 0.74% active;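 active = inhibition above about 55%, limit read from the data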
SRC1 inh: human NCOA1 inhibition. Q15788. HEK293 GAL4-SRC1 luciferase reporter, luminescence. inhibition, % at 3.6 µM. 360,000 tested, 0.12% active. AID 588354;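 active = inhibition above the campaign mean plus 3 SD, with each screening campaign given its own cutoff, cut at about 60% in these data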
Shn3 inh set2: reduces Shn3 3'UTR luciferase signal in osteoblasts | 360,000 tested, 0.52% active | inhibition, % at 12.5 µM | Clone20 osteoblast Shn3 3'UTR firefly luciferase, 24 h | AID 588674;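 active = mean inhibition of at least 75% with every replicate also reaching 75%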
NR5A2 inv ag: suppresses constitutive activity of human LRH-1 | HEK293T StAR-luciferase reporter, LRH-1 transfected, 24 h | AID 602396 | 360,000 tested, 0.13% active | inhibition, % at 3.6 µM;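 active = inhibition above the mean inhibition of all tested compounds plus 3 SD, cut at about 73% in these data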
NCOA2 inhibitor: human SRC2 (NCOA2) inhibition | HEK293 GAL4-SRC2 luciferase reporter, luminescence | inhibition, % at 9 µM | 370,000 tested, 0.17% active;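 active = inhibition above the mean inhibition of all tested compounds plus 3 SD, set per campaign, cut at about 52% in these data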
Gli antag conf: confirmation of Gli-SUFU pathway antagonists; shares compounds with Gli-Sufu block; Sufu-KO-LIGHT cells, Gli luciferase reporter, luminescence; inhibition, % at 5 µM; 2,500 tested, 40% active; AID 602428;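 active = mean inhibition at 5 µM reaching about 45%, limit read from the data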
Gli cytotox: cytotoxic in Gli-SUFU antagonist counter-screen | cytotoxicity, % at 5 µM | Sufu-KO-LIGHT cells cytotoxicity, ATP luminescence | shares compounds with Gli-Sufu block | 2,500 tested, 32% active | AID 651994;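 active = mean cytotoxicity at 5 µM above about 25%, limit read from the data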;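 also: cells exposed to compound overnight for roughly 16 to 18 hours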
Wnt3a counter: counter-screen for Gli-SUFU antagonists: Wnt3a reporter inhibition; Wnt-LIGHT cells, Wnt3a-driven luciferase reporter, luminescence; shares compounds with Gli-Sufu block; inhibition, % at 6.25 µM; 2,500 tested, 20% active;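 active = mean inhibition above about 25%, limit read from the data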
Numbers stand for hits; . = inactive; / = not tested or not shown. Rows were chosen to be rich in hits. Some 1.1% of all compounds tested hit in one or more screens of this group.

SMILES	SRC3 inh	Gli-Sufu block	SRC1 inh	Shn3 inh set2	NR5A2 inv ag	NCOA2 inhibitor	Gli antag conf	Gli cytotox	Wnt3a counter
O=C(N/N=C/c1ccc(O)cc1)c1[nH]c2ccc(Br)cc2c1-c1ccccc1	.	63.4	.	.	.	.	62.6	72.4	.
COc1ccc(/C=C/c2c([N+](=O)[O-])c(=O)n(C)c(=O)n2C)cc1OC	.	.	.	.	.	.	/	/	/
CCOc1ccc(N(CC(=O)Nc2ccccc2OC)S(=O)(=O)c2ccccc2)cc1	.	.	.	.	.	.	47.1	60.1	.
CCn1cc[n+](C)c1P(c1ccccc1)c1ccccc1	.	.	.	.	.	.	55	.	.
Cc1ccc(Nc2nc(N/N=C\c3ccc4c(c3)OCO4)nc(N3CCOCC3)n2)cc1	.	56	.	.	.	.	50	35	.
O=C(NCc1cccnc1)c1ccc(-c2ccc(Cl)cc2)o1	.	.	.	.	.	.	/	/	/
COc1cc(CNCc2ccccn2)ccc1OCC(=O)NC1CCCCC1	.	68	.	.	.	.	.	.	.
O=C(Nc1ccc2oc(-c3ccccc3F)nc2c1)c1ccc2c(c1)OCCO2	.	.	.	.	.	.	.	.	.
Cc1ccc(NS(=O)(=O)c2ccc(-c3cnc(C4CC4)o3)cc2)c(C)c1	.	.	.	.	.	.	/	/	/
COc1ccc2c(c1)c(C)cc[n+]2Cc1ccccc1	.	65	.	.	.	.	67	.	.
COC(=O)[C@]12C[C@H](CC(=O)N3CCCCC3)C(=O)N(Cc3ccco3)C1=C[C@H](COCc1ccccc1)O[C@@H]2C	/	/	/	/	/	.	/	/	/
COc1ccc(S(=O)(=O)Cc2ccc(C(=O)N3CCN(c4ccc(Cl)cc4)CC3)o2)cc1	.	.	.	.	.	.	.	.	.
O=C(CNS(=O)(=O)c1cccs1)N1CCN(c2ncccn2)CC1	/	/	/	/	/	.	/	/	/
COCCOC1CCN(C(=O)c2cc(COc3ccc(-n4cncn4)cc3)on2)CC1	.	.	.	.	.	.	/	/	/
Cc1ccc2nc3c(cc(S(=O)(=O)c4ccccc4)c(=N)n3Cc3ccco3)c(=O)n2c1	.	.	.	.	.	.	.	.	.
COc1ccc(C2C(C(=O)Nc3cc(OC)ccc3OC)CCC(=O)N2c2ccc(OC)cc2)cc1 (stereo unspecified)	/	/	/	/	/	.	/	/	/
Nc1ccc(OCc2ccccc2)cc1	.	.	.	.	.	.	/	/	/
Cc1sc(NC(=O)CSc2nnc(C(C)C)n2C)c(C#N)c1C	.	56.2	.	.	.	.	.	.	.
O=c1c2ccccc2cnn1CCOc1ccccc1	.	59	.	.	.	.	.	.	95
COc1ccc(N(CC(=O)Nc2ccc(OC)cc2OC)S(=O)(=O)c2ccccc2)cc1	.	.	.	.	.	.	/	/	/
O=C(CCCOc1ccc(Cl)cc1Cl)N/N=C/c1ccc(Cl)cc1	.	.	.	.	.	.	/	/	/
COc1ccc(OCC(=O)Nc2ccc3c(c2)nc(CCN2CCCC2)n3C)cc1	.	.	.	.	.	.	/	/	/
O=C(Nc1ccc(F)cc1)Nc1ccc(N2CCCC2)c(S(=O)(=O)Nc2ccccc2Cl)c1	.	.	.	.	.	.	/	/	/
COc1ccc(N2CCN(CCCNC(=O)CCOC(C)(C)C)CC2)cc1	/	/	/	/	/	.	/	/	/
Cc1cc(C)n2c(SCCC(C)C)nnc2n1	.	62.5	.	.	.	.	.	.	.
SMILES	SRC3 inh	Gli-Sufu block	SRC1 inh	Shn3 inh set2	NR5A2 inv ag	NCOA2 inhibitor	Gli antag conf	Gli cytotox	Wnt3a counter
O=C1C(Cl)=C(N2CCCCC2)C(=O)N1c1ccccc1Cl	.	59.6	.	.	.	.	.	.	.
COc1cc(S(=O)(=O)NCc2ccncc2)ccc1Br	.	68	.	.	.	.	61	.	30
O=C(O)Cn1ncc2ccccc2c1=O	.	.	.	.	.	.	/	/	/
CCOC(=O)[C@]12CCCC=C1N(CCCOC)C(=O)[C@@H]2CC(=O)N1CCCCC1	/	/	/	/	/	.	/	/	/
O=C(c1ccncc1)N1CCCC(N2CCN(c3cccc(C(F)(F)F)c3)CC2)C1 (stereo unspecified)	.	.	.	.	.	.	/	/	/
O=C1NCCOC(=O)[C@H](Cc2ccc(F)cc2)CC/C=C/C[C@H]1CC(=O)N(CCO)Cc1ccccc1	.	.	.	.	.	.	/	/	/
COC(=O)[C@]12C[C@H](CC(=O)NCCc3ccccc3OC)C(=O)N(CCc3ccc(OC)c(OC)c3)C1=C[C@H](C1CCCC1)O[C@@H]2C	/	/	/	/	/	.	/	/	/
Cc1cccc(/C=N/Nc2cc(N3CCOCC3)nc(N3CCOCC3)n2)c1	.	60	.	.	.	.	.	34	.
COC(=O)[C@]12C[C@H](CC(=O)NCCCN3CCCC3=O)C(=O)N(Cc3ccc4c(c3)OCO4)C1=C[C@H](C(C)C)O[C@@H]2C1CC1	/	/	/	/	/	.	/	/	/
CCOc1ccc(N(CC(=O)Nc2ccccc2OCC)S(=O)(=O)c2c(C)noc2C)cc1	.	.	.	.	.	.	63.5	51.8	47.2
N#CC1C=Cc2c(ccc3ccccc23)N1C(=O)c1ccccc1 (stereo unspecified)	.	.	.	.	.	.	61	57	.
O=C(Nc1cc(Sc2ccccn2)cc([N+](=O)[O-])c1)c1ccc([N+](=O)[O-])cc1	.	.	.	.	.	.	.	26	.
CCC(NC(=O)c1ccc2c(c1)c(C)c(C)n2Cc1ccc(-c2ccccc2C#N)cc1)c1ccccc1 (stereo unspecified)	/	/	/	/	/	.	/	/	/
Cc1ccc(N2CC(C(=O)Nc3nc4ccc(S(C)(=O)=O)cc4s3)CC2=O)cc1C (stereo unspecified)	.	.	.	.	.	.	.	.	.
CCCCOC(=O)/C=C/c1ccc(OC(=O)OC)c(OC(=O)OC)c1	.	62	.	96	.	.	46	.	37
CN(C)c1ccc(/C=N/NC(=O)C[n+]2ccccc2)cc1	.	.	.	.	.	.	.	.	.
COc1ccccc1NS(=O)(=O)c1ccc2c(c1)CCN2C(=O)CCC(=O)O	.	.	.	.	.	.	.	.	.
CN(C1CCCCC1)S(=O)(=O)c1ccc(NC(=S)NC(=O)c2cccs2)cc1	.	63	.	.	.	.	.	.	.
COc1cc(-c2c(C#N)c(N)nc3c2CCCC3)ccc1O	.	.	.	.	.	.	/	/	/
CC(C)[C@H](NC(=O)OC(C)(C)C)C(=O)N1CCC(Oc2cccnc2)CC1	/	/	/	/	/	.	/	/	/

Screens as filed in PubChem BioAssay.
